Records with an inconclusive call do not appear. Activity calls are given as the source filed them. Calls come from the whole dose curve; as a rule, active = well fitted cell-killing curve with a large enough effect; inconclusive = small, poorly fitted or top-dose-only effect, or effect the other way; inactive = no such curve, though single readings can be large or run the other way.
How the values were obtained:
[1] = Quantitative High-Throughput drug screen in 47 multiple myeloma cell lines against the NCATS MIPE library collection: MM1R_ATCC cell viability assay (AID 1918981); note: nearly all actives have a fitted effect of over 35% in size
Procedure, shortened: (§1)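 Readout: median RLU from CellTiter-Glo after 5 min at room temperature. Preceding step was 48 h drug treatment of 500 cells/well at 37 °C, 5% CO2, with DMSO-only and media-only control wells.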

[2] = Quantitative High-Throughput drug screen in 47 multiple myeloma cell lines against the NCATS MIPE library collection: KMS34_JCRB cell viability assay (AID 1918985); note: nearly all actives have a fitted effect of over 40% in size
Procedure, shortened: as §1

[3] = Quantitative High-Throughput drug screen in 47 multiple myeloma cell lines against the NCATS MIPE library collection: OCIMY7_PLB cell viability assay (AID 1918987); conditions: OCI-MY7 myeloma viability, CellTiter-Glo ATP, 48 h; viability (% of DMSO): at 45.8 µM (top of the series); note: nearly all actives have a fitted effect of over 65% in size
Procedure, shortened: as §1

[4] = Quantitative High-Throughput drug screen in 47 multiple myeloma cell lines against the NCATS MIPE library collection: OCIMY5_PLB cell viability assay (AID 1918988); note: nearly all actives have a fitted effect of over 65% in size
Procedure, shortened: as §1

[5] = Quantitative High-Throughput drug screen in 47 multiple myeloma cell lines against the NCATS MIPE library collection: OPM1_PLB cell viability assay (AID 1918989); note: nearly all actives have a fitted effect of over 40% in size;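 for viability (% of control): 100% = DMSO-only wells and 0% = media-only wells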
Procedure, shortened: as §1

[6] = Quantitative High-Throughput drug screen in 47 multiple myeloma cell lines against the NCATS MIPE library collection: XG6_PLB cell viability assay (AID 1919865); note: nearly all actives have a fitted effect of over 40% in size;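 for viability (% of control): 100% = DMSO-only wells and 0% = media-only wells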
Procedure, shortened: as §1

[7] = Quantitative High-Throughput drug screen in 47 multiple myeloma cell lines against the NCATS MIPE library collection: XG1_PLB cell viability assay (AID 1919866); note: nearly all actives have a fitted effect of over 35% in size
Procedure, shortened: as §1

[8] = Quantitative High-Throughput drug screen in 47 multiple myeloma cell lines against the NCATS MIPE library collection: VP6_DJ cell viability assay (AID 1919867); note: nearly all actives have a fitted effect of over 40% in size;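 for viability (% of DMSO): 100% = DMSO-only wells and 0% = wells with media alone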
Procedure, shortened: as §1

[9] = Quantitative High-Throughput drug screen in 47 multiple myeloma cell lines against the NCATS MIPE library collection: PE2_PLB cell viability assay (AID 1919869); note: nearly all actives have a fitted effect of over 35% in size;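 for viability (% of control): 100% = DMSO-only wells and 0% = cell-free media-only wells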
Procedure, shortened: as §1

[10] = Quantitative High-Throughput drug screen in 47 multiple myeloma cell lines against the NCATS MIPE library collection: PCM6_Riken cell viability assay (AID 1919870); note: nearly all actives have a fitted effect of over 30% in size;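 for viability (% of control): 100% = DMSO-only wells and 0% = media-only wells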
Procedure, shortened: as §1

[11] = Quantitative High-Throughput drug screen in 47 multiple myeloma cell lines against the NCATS MIPE library collection: KMS28PE_JCRB cell viability assay (AID 1918983); note: nearly all actives have a fitted effect of over 35% in size
Procedure, shortened: as §1

[12] = Quantitative High-Throughput drug screen in 47 multiple myeloma cell lines against the NCATS MIPE library collection: U266_ATCC cell viability assay (AID 1919864); note: nearly all actives have a fitted effect of over 35% in size;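 for viability (% of DMSO control): 0% = media-only wells without cells and 100% = DMSO-only wells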
Procedure, shortened: as §1

[13] = Quantitative High-Throughput drug screen in 47 multiple myeloma cell lines against the NCATS MIPE library collection: RPMI8226_ATCC cell viability assay (AID 1919871); note: nearly all actives have a fitted effect of over 30% in size
Procedure, shortened: as §1

[14] = Quantitative High-Throughput drug screen in 47 multiple myeloma cell lines against the NCATS MIPE library collection: OPM2_DSMZ cell viability assay (AID 1919872); note: nearly all actives have a fitted effect of over 30% in size
Procedure, shortened: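 Inhibition of cell viability is measured here. Each line was plated at 500 cells per well, treated with MIPE 4.0 drugs, kept 48 hours at 37C, then assayed for ATP content by CellTiter-Glo luminescence.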

[15] = Quantitative High-Throughput drug screen in 47 multiple myeloma cell lines against the NCATS MIPE library collection: KMS11_JCRBsus cell viability assay (AID 1919873); note: nearly all actives have a fitted effect of over 50% in size;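 for viability (% of control): 100% = DMSO-only wells and 0% = media-only wells without cells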
Procedure, shortened: as §1

[16] = Quantitative High-Throughput drug screen in 47 multiple myeloma cell lines against the NCATS MIPE library collection: UTMC2_PLB cell viability assay (AID 1919868); conditions: CellTiter-Glo ATP luminescence, 48 h; viability (% of DMSO control): at 45.8 µM (top of the series); note: nearly all actives have a fitted effect of over 55% in size;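 for viability (% of DMSO control): 100% = DMSO-only wells and 0% = media-only wells without cells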
Procedure, shortened: as §1

[17] = Quantitative High-Throughput drug screen in 47 multiple myeloma cell lines against the NCATS MIPE library collection: KMS28BM_JCRB cell viability assay (AID 1919874); note: nearly all actives have a fitted effect of over 35% in size
Procedure, shortened: as §1

[18] = Quantitative High-Throughput drug screen in 47 multiple myeloma cell lines against the NCATS MIPE library collection: L363_DSMZ cell viability assay (AID 1918984); conditions: L363 myeloma viability, CellTiter-Glo ATP luminescence, 48 h; viability (% of control): at 45.8 µM (top of the series); note: nearly all actives have a fitted effect of over 40% in size
Procedure, shortened: as §1

[19] = Quantitative High-Throughput drug screen in 47 multiple myeloma cell lines against the NCATS MIPE library collection: SKMM1_PLB cell viability assay (AID 1919863); conditions: SKMM1 myeloma viability, CellTiter-Glo ATP, 48 h; viability: active compounds read low; note: nearly all actives have a fitted effect of over 35% in size
Procedure, shortened: as §1

[20] = Quantitative High-Throughput drug screen in 47 multiple myeloma cell lines against the NCATS MIPE library collection: LP1_DSMZ cell viability assay (AID 1918982); note: nearly all actives have a fitted effect of over 35% in size
Procedure, shortened: as §1
Potency is the fitted concentration of half-maximal effect.

Oc1cc(O)cc(C=Cc2ccc(O)c(O)c2)c1
active: Potency [1] 20.9 µM | Potency [2] 11.8 µM | Potency [3] 5.26 µM | Potency [4] 20.9 µM | Potency [5] 16.6 µM | Potency [6] 5.26 µM | Potency [7] 8.33 µM | Potency [8] 10.5 µM | Potency [9] 4.18 µM | Potency [10] 10.5 µM

O[C@@H](COc1cccc2ncccc12)CN1CCN(C2c3ccccc3[C@@H]3[C@H](c4ccccc42)C3(F)F)CC1 (stereo partly drawn)
inactive: Potency [14]
active: Potency [1] 18.7 µM | Potency [11] 23.5 µM | Potency [4] 18.7 µM | Potency [12] 8.33 µM | Potency [6] 7.43 µM | Potency [7] 7.43 µM | Potency [9] 16.6 µM | Potency [10] 10.5 µM | Potency [13] 20.9 µM | Potency [15] 4.18 µM

CC(C)C[C@@H](C(=O)N[C@H](C(=O)OC1CCCC1)c1ccccc1)[C@H](O)C(=O)NO
active: Potency [1] 18.7 µM | Potency [11] 23.5 µM | Potency [4] 20.9 µM | Potency [6] 14.8 µM | Potency [8] 16.6 µM | Potency [16] 16.6 µM | Potency [9] 29.6 µM | Potency [10] 18.7 µM | Potency [15] 18.7 µM | Potency [17] 20.9 µM

Cc1nc2c([nH]1)CCN(C(=O)c1ccc(NC(=O)c3ccccc3-c3ccccc3)cc1)c1ccccc1-2
inactive: Potency [1] | Potency [11] | Potency [7] | Potency [14] | Potency [17]

CC1=C[C@@H]2[C@@H]([C@@H](O)C[C@@]3(C)[C@H]2C[C@@H](C)[C@]3(O)C(=O)CO)[C@@]2(C)Cc3cnn(-c4ccccc4)c3C=C12
active: Potency [1] 20.9 µM | Potency [18] 0.0332 µM | Potency [2] 23.5 µM | Potency [4] 1.87 µM | Potency [19] 18.7 µM | Potency [9] 23.5 µM | Potency [13] 0.0264 µM | Potency [14] 20.9 µM | Potency [15] 0.0059 µM

COc1nccc(-c2c(-c3ccc(F)cc3)ncn2C2CCC(O)CC2)n1 (stereo not drawn)
inactive: Potency [3]
active: Potency [1] 18.7 µM | Potency [5] 10.5 µM | Potency [12] 2.96 µM | Potency [9] 18.7 µM | Potency [13] 1.18 µM | Potency [15] 4.18 µM

N#CC1(c2cccc(C(=O)Nc3cc(Oc4ccc5nc(NC(=O)C6CC6)sc5n4)ccc3F)c2Cl)CC1
active: Potency [1] 14.8 µM | Potency [19] 2.96 µM | Potency [12] 5.26 µM | Potency [6] 1.48 µM | Potency [7] 2.35 µM | Potency [8] 5.9 µM | Potency [10] 14.8 µM | Potency [13] 1.05 µM | Potency [15] 0.132 µM
inactive: Potency [2]

C[C@]12CC[C@@H]3c4ccc(O)cc4CC[C@H]3[C@H]1[C@@H](O)[C@@H](O)[C@H]2O
active: Potency [7] 14.8 µM
inactive: Potency [20] | Potency [11] | Potency [18] | Potency [2] | Potency [5] | Potency [8] | Potency [9] | Potency [14] | Potency [17]

CC(C)(F)C[C@H](N[C@@H](c1ccc(-c2ccc(S(C)(=O)=O)cc2)cc1)C(F)(F)F)C(=O)NC1(C#N)CC1
inactive: Potency [1] | Potency [2] | Potency [12] | Potency [6] | Potency [7] | Potency [8] | Potency [10] | Potency [14] | Potency [15] | Potency [17]
active: Potency [9] 6.62 µM | Potency [13] 20.9 µM

O=C(O)c1ccc(O)c2ncc(N3CCOCC3)cc12
inactive: Potency [11] | Potency [5] | Potency [10] | Potency [14]
active: Potency [20] 20.9 µM | Potency [18] 20.9 µM | Potency [4] 13.2 µM | Potency [19] 18.7 µM | Potency [9] 16.6 µM

CCC(=O)NCC[C@@H]1CCc2ccc3c(c21)CCO3
inactive: Potency [1] | Potency [6] | Potency [7] | Potency [8] | Potency [16] | Potency [9] | Potency [13] | Potency [15]

CCN(CCO)CCCOc1ccc2c(Nc3cc(CC(=O)Nc4cccc(F)c4)[nH]n3)ncnc2c1
inactive: Potency [20] | Potency [11] | Potency [18] | Potency [2] | Potency [5] | viability [19] 116% | Potency [12] | Potency [8] | Potency [9] | Potency [10] | Potency [13] | Potency [14] | Potency [15]
active: Potency [3] 1.05 µM | Potency [4] 0.264 µM | Potency [7] 0.0418 µM | Potency [16] 0.0743 µM | Potency [17] 0.0372 µM

O=C(Nc1cccc(C(F)(F)F)c1)Nc1cc(S(=O)(=O)NC2CC2)ccc1-c1ccsc1
active: Potency [1] 20.9 µM | Potency [5] 26.4 µM | Potency [6] 23.5 µM | Potency [16] 18.7 µM | Potency [9] 26.4 µM | Potency [13] 13.2 µM | Potency [14] 3.72 µM | Potency [15] 16.6 µM | Potency [17] 20.9 µM

Reference: PubChem BioAssay (NCATS)
